# In PubChem BioAssay (NCATS):
# Several values for one entry are separate records, joined by “and”; a condition that tells them apart may be missing. Identical values can stand only once. Inconclusive results are not listed. Activity calls are given as the source filed them. The call rests on the fitted dose curve; in most records, active means well fitted curve in either direction with a large enough effect (not every such curve was filed as active); inconclusive means small, poorly fitted or top-dose-only effect, or another doubt; inactive means flat fitted curve, though single readings scatter.
# Test: NFAT Signaling Pathway (AID 444)
# Conditions: Jurkat NFAT-bla M1, carbachol, beta-lactamase ratio, 5 h; at 17.2 µM (top of the series)
# Text: NCGC Assay Overview: The nuclear factor of activated T cells (NFAT) family of transcription factors has been found primarily in most immune system cells and some other non-immune cells. NFAT plays the immunomodulatory role, primarily in T-cell activation and differentiation. NFAT target genes are also involved in the regulation of apoptosis and differentiation in non-immune cell types. The NFAT sequence was engineered to the upstream of the ?-lactamase reporter gene and transfected into Jurkat cells with co-transfection of muscarinic receptor1 [provided by Invitrogen Corp]. When an extracellular stimulus, such as carbachol, binds to the GPCR M1 receptor, it stimulates a signaling cascade that activates NFAT response element and ?-lactamase expression by phosphorylating the NFAT binding protein. This cell based ?-lactamase reporter gene assay can accurately monitor any changes occurring along the NFAT pathway, and can be used for screening small molecule inhibitor or activator upon activation by carbachol EC50 concentration. A small molecular library were screened in a titration series resulting in AC50s (can be either IC50s or EC50s).
# NCGC Assay Protocol Summary: The cells were prepared in RPMI 1640 medium containing 0.1% dialyzed FBS and 25 mM HEPES at 1.6 x 10^6cell/ml. The assay was performed in 1536-well plate format as follows: 5 ul of cell preparation 23 nl of compounds 1ul of carbachol (final concentration 1 uM) Briefly centrifuge the plates and incubate at 37 °C for 5 hours 1 ul of CCF4 dye mixture Incubate the plates at RT for 1 hour Read the plate in EnVision plate reader (Ex= 405nm, and Em1=460nm and Em2=530nm). The %Activity was determined from the ratio of 460nm/530nm. Data normalization and AC50 calculations were accomplished using GeneData software.
# On the % scale 0 is the no-effect control and ±100 the full control effect.
row,SMILES,"activity change, negative = inhibition"
1,CC(C)Oc1ccc2c(=O)c(-c3ccccc3)coc2c1,5.32% (inactive)
2,O=c1c(O)c(-c2ccc(O)cc2O)oc2cc(O)cc(O)c12,10% (inactive)
3,CC(C)[N+]1(C)[C@@H]2CC[C@H]1CC(OC(=O)C(CO)c1ccccc1)C2 (stereo not given in full),-79.9% (active)
4,CCCCN(CCCC)CCC(O)c1cc2c(Cl)cc(Cl)cc2c2cc(C(F)(F)F)ccc12 (stereo not given),14.4% (inactive)
5,O=C(O)c1cc(=O)c2c(OCC(O)COc3cccc4oc(C(=O)O)cc(=O)c34)cccc2o1,-1.1% (inactive) and -27.1% (inactive)
6,CCC1=C(C)CN(C(=O)NCCc2ccc(S(=O)(=O)NC(=O)NC3CCC(C)CC3)cc2)C1=O (stereo not given),4.19% (inactive)
7,O=C(O)c1cccnc1Nc1cccc(C(F)(F)F)c1,-16.9% (inactive) and -24.7% (inactive)
8,NS(=O)(=O)c1cc(C(=O)O)c(NCc2ccco2)cc1Cl,-8.48% (inactive)
9,CC1Cc2ccccc2N1NC(=O)c1ccc(Cl)c(S(N)(=O)=O)c1 (stereo not given),6.17% (inactive)
10,N=C(N=C(N)N)N1CCOCC1,-6.61% (inactive)
11,O=c1c(O)c(-c2cc(O)c(O)c(O)c2)oc2cc(O)cc(O)c12,-3.39% (inactive)
12,c1ccc2[nH]c(-c3cscn3)nc2c1,-19.5% (inactive) and -28.1% (inactive)
13,COc1ccc2cc([C@H](C)C(=O)O)ccc2c1,-15.8% (inactive) and 6.69% (inactive) and 9.43% (inactive)
14,Nc1cc(C(Cl)=C(Cl)Cl)c(S(N)(=O)=O)cc1S(N)(=O)=O,-0.14% (inactive)
15,Nc1ccc(S(N)(=O)=O)cc1,-0.0158% (inactive)
16,Cc1c(OCC(F)(F)F)ccnc1CS(=O)c1nc2ccccc2[nH]1 (stereo not given),-20.4% (inactive) and -11.1% (inactive)
17,NNc1nncc2ccccc12,-29.1% (inactive)
18,CC1(C)NC(=O)N(c2ccc([N+](=O)[O-])c(C(F)(F)F)c2)C1=O,-3.85% (inactive)
19,Cc1ccc(C)c(OCCCC(C)(C)C(=O)O)c1,0.602% (inactive) and 17.8% (inactive)
20,Oc1ccc(OCc2ccccc2)cc1,-7.24% (inactive)
21,Nc1nc(Cl)nc2c1ncn2[C@H]1C[C@H](O)[C@@H](CO)O1,16.6% (inactive) and 27.4% (inactive)
22,O=C(NCC1CCCCN1)c1cc(OCC(F)(F)F)ccc1OCC(F)(F)F (stereo not given),-8.46% (inactive)
23,CN1C(C(=O)Nc2ccccn2)=C(O)c2sccc2S1(=O)=O,9.83% (inactive)

# Same assay, conditions: Jurkat NFAT-bla M1, carbachol, beta-lactamase ratio, 5 h; at 38 µM (top of the series)
row,SMILES,"activity change, negative = inhibition"
1,Cc1cc(O)c2c(c1)C(=O)c1cc(O)cc(O)c1C2=O,7.8% (inactive)
2,O=c1ccc2ccc(O)c(O)c2o1,-9.14% (inactive)
3,O=c1c(O)c(-c2ccc(O)cc2O)oc2cc(O)cc(O)c12,2.93% (inactive)
4,Cc1cccc(C#Cc2ccccc2)n1,-6.27% (inactive)
5,O=C(CCc1ccc(O)cc1)c1c(O)cc(O)cc1O,9.49% (inactive)
6,O=C1c2ccccc2-c2n[nH]c3cccc1c23,6.14% (inactive)
7,O=C(O)c1cccnc1Nc1cccc(C(F)(F)F)c1,5.69% (inactive)
8,O=c1c(O)c(-c2cc(O)c(O)c(O)c2)oc2cc(O)cc(O)c12,11.8% (inactive)
9,COc1ccc2cc([C@H](C)C(=O)O)ccc2c1,0.0959% (inactive)
10,O=c1cc(N2CCOCC2)oc2c(-c3ccccc3)cccc12,-14.3% (inactive)
11,Cc1c(OCC(F)(F)F)ccnc1CS(=O)c1nc2ccccc2[nH]1 (stereo not given),0.241% (inactive)
12,NNc1nncc2ccccc12,8.48% (inactive)
13,CC1(C)NC(=O)N(c2ccc([N+](=O)[O-])c(C(F)(F)F)c2)C1=O,1.13% (inactive)
14,NCCCCNCCCN,-4.2% (inactive)
15,O=C1NC(=O)C(c2ccccc2[N+](=O)[O-])=C1Nc1ccc(O)c(Cl)c1,-15.2% (inactive)
16,Nc1nc(OCc2ccccc2)c2[nH]cnc2n1,-5.61% (inactive)
17,COc1ccccc1N1CCN(CCN(C(=O)C2CCCCC2)c2ccccn2)CC1,3.68% (inactive)
